Measured values from PubChem BioAssay (NCI).
Compounds without any hit were thinned out: in the full panel of roughly 79,000, 15% have a hit. Unmarked numbers belong to inactive results. The source made the active and inactive calls. Cut-off read from the data, not from the text of the source: active = growth inhibition above about 70%; inactive = the rest.

Columns and labels:
[1] = NCI Yeast Anticancer Drug Screen. Data for the rad50 strain (AID 155);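 note: 0% = growth of vehicle-only cultures of the same strain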; details: S. cerevisiae rad50 strain growth inhibition, stronger effect = higher value
Procedure, shortened: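 Inhibition values express reduced yeast growth in compound-treated cultures relative to vehicle-treated controls.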

[2] = NCI Yeast Anticancer Drug Screen. Data for the mec2-1 strain (AID 157); details: S. cerevisiae mec2-1 strain, stronger effect = higher value
Procedure, shortened: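 Each compound was tested on mec2-1 yeast, a strain altered in DNA damage repair or cell cycle control. Growth inhibition is reported relative to vehicle.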

[3] = NCI Yeast Anticancer Drug Screen. Data for the sgs1 mgt1 strain (AID 161);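 note: 0% = growth of cultures given vehicle only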; details: S. cerevisiae sgs1 mgt1 strain, stronger effect = higher value
Procedure, shortened: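 Test agents were incubated with a DNA-repair-mutant yeast strain. Growth was then read and compared against vehicle-treated controls.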

[4] = NCI Yeast Anticancer Drug Screen. Data for the cln2 rad14 strain (AID 165);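 note: 0% = growth equal to vehicle treated cultures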; details: S. cerevisiae cln2 rad14 strain, stronger effect = higher value
Procedure, shortened: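 Test compounds were added to cln2 rad14 yeast cultures; inhibition of growth was then determined by comparison with vehicle treatment.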

[5] = NCI Yeast Anticancer Drug Screen. Data for the bub3 strain (AID 167); details: S. cerevisiae bub3 mutant strain, stronger effect = higher value
Procedure, shortened: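 Steps: expose the mutant yeast strain to compound; grow alongside vehicle-treated cultures; measure growth; express inhibition against the vehicle cultures.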

[6] = NCI Yeast Anticancer Drug Screen. Data for the mlh1 rad18 strain (AID 175); details: S. cerevisiae mlh1 rad18 strain growth inhibition, stronger effect = higher value
Procedure, shortened: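 Inhibition values reflect reduced growth of mutant yeast versus vehicle-treated controls following compound exposure; the mutations affect DNA damage repair.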

[7] = at 5.0 µM (retest, dose inferred, filed as 0.5)
[8] = at 50.0 µM (retest, dose inferred, filed as 5.0)

| Structure (SMILES) | growth inhibition [1, 7] | growth inhibition [1, 8] | growth inhibition ([1]; at 50.0 µM) | growth inhibition [2, 7] | growth inhibition [2, 8] | growth inhibition ([2]; at 50.0 µM) | growth inhibition [3, 7] | growth inhibition [3, 8] | growth inhibition ([3]; at 50.0 µM) | growth inhibition [4, 7] | growth inhibition [4, 8] | growth inhibition ([4]; at 50.0 µM) | growth inhibition [5, 7] | growth inhibition [5, 8] | growth inhibition ([5]; at 50.0 µM) | growth inhibition [6, 7] | growth inhibition [6, 8] | growth inhibition ([6]; at 50.0 µM) |
| --- | --- | --- | --- | --- | --- | --- | --- | --- | --- | --- | --- | --- | --- | --- | --- | --- | --- | --- |
| Clc1ccc(CN2COc3c(cc(Cl)c4cccnc34)C2)c(Cl)c1 | 6% | 98% (active) | 23.6% | -20% | 91% (active) | 22.9% | -1% | 97% (active) | -6.85% | -9% | 97% (active) | 46.1% | 0% | 98% (active) | 3% | 0% | 95% (active) | 1.4% |
| O=C(O)c1c2c(cc3c1CC1(Cc4ccccc4C1=O)C3)CCC2 (configuration not stated) | 7% | 7% | 81.2% (active) | 21% | 21% | 89% (active) | 20% | 20% | 84.8% (active) | -10% | -10% | 84.2% (active) | 16% | 16% | 84.2% (active) | 24% | 24% | 77.9% (active) |
| O=C(Nc1ccccc1)OCCN=C1c2ccccc2CCc2ccccc21 | 4% | 95% (active) | 66.1% | -35% | 96% (active) | 76.2% (active) | -27% | 95% (active) | 81.7% (active) | -30% | 94% (active) | 84% (active) | -30% | 96% (active) | 83.9% (active) | -22% | 95% (active) | 88.8% (active) |
| Cc1c2cc[n+]([O-])cc2c(C)c2c1oc1ccccc12 | 65% | 99% (active) | 50.5% | 34% | 98% (active) | 46.6% | 13% | 98% (active) | 42.4% | 23% | 99% (active) | 50.8% | 32% | 99% (active) | 95.2% (active) | 22% | 98% (active) | 55.1% |
| CC(C)CCCC(C)C1CCC2C3CC=C4CC(OC(=O)Nc5ccc(S(=O)(=O)c6ccc(F)cc6)cc5)CCC4(C)C3CCC12C (configuration not stated) | 3% | 2% | 96.3% (active) | 1% | 4% | 98% (active) | 0% | 0% | 97.8% (active) | 3% | 9% | 51.5% | 1% | -12% | 96.7% (active) | 4% | -6% | 96.4% (active) |
| O=C(/C=C/c1ccccc1Cl)c1ccc(F)cc1 | 7% | 22% | 54.2% | -12% | 20% | 70.4% (active) | -1% | -4% | 53.8% | 9% | 17% | 34% | 33% | 51% | 78.8% (active) | 8% | 47% | 29.6% |
| COc1ccc2c(c1)n([O-])c1cc(C#N)ccc1[n+]2=O | 94% (active) | 97% (active) | 96.1% (active) | 50% | 97% (active) | 45.6% | 41% | 80% (active) | 35.9% | 17% | 59% | -11.7% | 33% | 87% (active) | 44.9% | 73% (active) | 96% (active) | 28.6% |
| COc1ccc(C2C3CCCC(C3=O)C(c3ccc(OC)cc3)N2N=O)cc1 (configuration not stated) | 0% | 68% | 84% (active) | 11% | 64% | 86.9% (active) | -4% | 77% (active) | 59.5% | -6% | 71% (active) | 88.8% (active) | -2% | 72% (active) | 85.2% (active) | -3% | 77% (active) | 96.5% (active) |
| CCCCC#CCOC(=O)c1cc([N+](=O)[O-])cc([N+](=O)[O-])c1 | 97% (active) | 99% (active) | 99.2% (active) | 99% (active) | 100% (active) | 98.5% (active) | 99% (active) | 99% (active) | 99.8% (active) | 67% | 99% (active) | 99.3% (active) | 96% (active) | 100% (active) | 99.3% (active) | 98% (active) | 99% (active) | 98.8% (active) |
| CCCCCCCCCCCCCCCC[n+]1ccc(/C=C/c2ccccc2)cc1 | 75% (active) | 95% (active) | 98.4% (active) | 100% (active) | 96% (active) | 98.8% (active) | 99% (active) | 98% (active) | 98.5% (active) | 46% | 94% (active) | 97.8% (active) | 88% (active) | 97% (active) | 97.8% (active) | 99% (active) | 98% (active) | 97.7% (active) |
| N#CC(NNC(=O)c1ccccc1O)c1c(O)ccc2ccccc12 (configuration not stated) | -4% | 59% | 74.3% (active) | 22% | 51% | 38.9% | -5% | 50% | 61.9% | 16% | 62% | 41.4% | 17% | 79% (active) | 56.1% | 4% | 82% (active) | 51.5% |
| CN(C)CC/C(=N\Nc1ccc(Cl)cc1Cl)c1ccccc1 | 90% (active) | 99% (active) | 99.5% (active) | 79% (active) | 100% (active) | 99.5% (active) | 97% (active) | 100% (active) | 99.5% (active) | 95% (active) | 99% (active) | 99.2% (active) | 96% (active) | 100% (active) | 99.5% (active) | 96% (active) | 100% (active) | 99.2% (active) |
| O=C(CC(O)(C(F)(F)F)C(F)(F)Cl)CC(O)(C(F)(F)F)C(F)(F)Cl (configuration not stated) | 94% (active) | 88% (active) | 99.3% (active) | 92% (active) | 99% (active) | 99.4% (active) | 91% (active) | 99% (active) | 99.7% (active) | 89% (active) | 99% (active) | 99% (active) | 86% (active) | 99% (active) | 99.5% (active) | 94% (active) | 99% (active) | 99.4% (active) |
| CC1=C(C(=O)Nc2cccc(Cl)c2)C(c2ccccc2F)C(C(=O)Nc2cccc(Cl)c2)=C(C)N1 | 44% | 44% | 71.3% (active) | 49% | 49% | 81.8% (active) | 37% | 37% | 86.2% (active) | 36% | 36% | 85.1% (active) | 56% | 56% | 86.8% (active) | 62% | 62% | 87.7% (active) |
| C=C1N(S(=O)(=O)c2ccc(C)cc2)C(=O)OCC12CCCC2 | -22% | 3% | 2.2% | -15% | -21% | -1.5% | -21% | 9% | 20% | -21% | 5% | 8.9% | -16% | 43% | 54.2% | -24% | -2% | 3.5% |
| CC1OC(C)C(O)C2=C1C(=O)c1ccccc1C2=O (configuration not stated) | -4% | 95% (active) | 91.9% (active) | -29% | 77% (active) | 86.3% (active) | 14% | 94% (active) | 91.8% (active) | 2% | 55% | 60.4% | 14% | 87% (active) | 83.5% (active) | 23% | 96% (active) | 87.8% (active) |
| COc1cc(C2C(Cl)C(=O)N2NC(=O)c2ccc(NC(C)=O)cc2)cc(OC)c1OC (configuration not stated) | 1% | -16% | -8.6% | -9% | -16% | -10.1% | -9% | -7% | 8.15% | -16% | -5% | 19.1% | 3% | -2% | -9.3% | -10% | 3% | 12.3% |
| CCCCC1(C(O)CC)Sc2ccccc2N1C (configuration not stated) | -7% | 24% | 31.8% | 2% | 82% (active) | 41.5% | -2% | 83% (active) | 50.6% | 1% | 36% | 65.9% | -14% | 67% | 61.6% | -12% | 90% (active) | 56% |
| CC1(C)CC(=O)C2=C(C1)OC1=C(C(=O)CC(C)(C)C1)C2CC(c1ccccc1)c1ccc(O)c(O)c1O (configuration not stated) | 22% | 30% | 72.2% (active) | 6% | -8% | 22.8% | 9% | 2% | 48.3% | 5% | 18% | 28.2% | -11% | -23% | 36% | 30% | 10% | 56% |
